This note sets out measurements from PubChem BioAssay AID1851 (National Center for Advancing Translational Sciences (NCATS), 2009).

Structures are written as SMILES. The campaign covered roughly 16,000 compounds. About 5,100 (32%) were called active. Another 25% or so got no clear call; they are omitted. The call rests on the fitted dose curve; in most records, active means well fitted curve in the direction sought with a large enough effect; inconclusive means small, poorly fitted or top-dose-only effect, or effect the other way; inactive means no such curve, though single readings can be large or run the other way. Some of the results follow.
On the % scale 0 is the no-effect control and ±100 the full control effect.

For the assay, the target named is Cytochrome P450 3A4 (Homo sapiens) (UniProt P08684). The experiment in a line: Cytochrome panel assay with activity outcomes. Conditions: recombinant CYP, pro-luciferin dealkylation, luminescence, p450-cyp3a4; series mostly up to 57.1 µM; activity, negative = inhibition: at the top concentration.
Chain of Cytochrome P450 3A4 (Homo sapiens) (P08684 whole entry, looked up): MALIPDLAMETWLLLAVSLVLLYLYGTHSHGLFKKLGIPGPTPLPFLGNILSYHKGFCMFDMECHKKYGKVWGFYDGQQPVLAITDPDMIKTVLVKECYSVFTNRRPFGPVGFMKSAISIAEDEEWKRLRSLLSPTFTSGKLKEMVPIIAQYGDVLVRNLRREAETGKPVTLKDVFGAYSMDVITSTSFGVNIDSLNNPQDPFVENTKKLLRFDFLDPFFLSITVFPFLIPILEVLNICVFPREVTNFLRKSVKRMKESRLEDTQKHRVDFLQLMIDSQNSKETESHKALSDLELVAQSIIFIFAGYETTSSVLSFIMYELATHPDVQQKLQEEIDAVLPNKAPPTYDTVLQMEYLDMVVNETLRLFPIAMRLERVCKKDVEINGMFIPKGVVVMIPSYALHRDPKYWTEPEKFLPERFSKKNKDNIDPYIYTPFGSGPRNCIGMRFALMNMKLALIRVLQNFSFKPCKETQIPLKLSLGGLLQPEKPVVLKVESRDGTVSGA
With `CC(C)(C)CNCCO`, the activity, negative = inhibition was -3.67% [at 11.4 µM] (inactive).
The AC50 is the concentration giving half of the maximal activity seen. For `Cc1ccc2c(c1)N[C@H](c1ccc(C(=O)O)cc1)c1cccn1-2`, the half-maximal activity concentration (AC50) was 0.0501 µM (active).
For the molecule `O=C(Nc1nnc(CCS(=O)(=O)c2ccc(Br)cc2)s1)c1ccc([N+](=O)[O-])cc1`, the activity, negative = inhibition is -8.9% [at 2.29 µM] (inactive).
Consider `CCCN(CCC)S(=O)(=O)c1ccc(C(=O)O)cc1`, for which the “activity, negative = inhibition” value was -12.2% [at 25.6 µM] (inactive).
As for `O=C(CCc1ccc(O)cc1)c1c(O)cc(O)cc1O`, the concentration at half-maximal activity (AC50) is 10 µM (active).
Consider `CCOC(=O)[C@H](CCc1ccccc1)N[C@@H](C)C(=O)N1CCC[C@H]1C(=O)O`, for which the “activity, negative = inhibition” value is 16.2% [at 25.6 µM] (inactive).
Turning to `C[C@@H](C(=O)NCCc1c[nH]c2ccccc12)[C@H]1C[C@]1(C)[C@H](NC(=O)OCc1ccccc1)c1ccccc1`, the half-maximal activity concentration (AC50) is 1.58 µM (active).
Same read-out and setting: the value for `CC(C)c1ccc(O)c(NC(=O)c2ncn[nH]2)c1` was 10 µM (active).
Turning to `O=C(O)c1ccccc1OP(=O)(O)O`, the activity, negative = inhibition is -3.92% [at 25.6 µM] (inactive).
Take `CCc1ccccc1N1C(=O)c2cccc3c(N4CCOCC4)c([N+](=O)[O-])cc(c23)C1=O`: the “activity, negative = inhibition” value is -15.7% (inactive).
As for `CCOC(=O)C1CCN(C(=O)c2ccccc2NC(C)=O)CC1`, the AC50 entry is “inactive”.
In the case of `Cc1ccc(C(=O)N/N=C/c2sc(=O)n(Cc3cccc(C(=O)O)c3)c2Cl)cc1`, the AC50 result is “inactive”.
Same read-out and setting: the value for `O=C(Nc1nc(-c2ccccc2)cs1)c1cccc([N+](=O)[O-])c1` was 10 µM (active).
As for `OCCN(Cc1ccccc1)Cc1cccc(Cl)c1Cl`, the activity, negative = inhibition was 9.74% [at 11.4 µM] (inactive).
On to `CCN1C(=O)[C@H]2[C@@H]3[C@H](O)C=CC(=O)[C@H]3CC[C@H]2C1=O`, for which the activity, negative = inhibition is -12.1% [at 11.4 µM] (inactive).
`Cc1ccsc1-c1nc(-c2ccccc2)c(-c2ccccc2)[nH]1`: the concentration at half-maximal activity (AC50) is 14.1 µM (active).
As for `C/C(CCN1CCCCc2nc(C)c(C)cc21)=N\O[C@@H](C)CN1CCCc2nc(C)c(C)cc21`, the AC50 is 3.16 µM (active).
The same measure, in the same setting: the value for `O=C1CC(SC(=Nc2ccccc2)Nc2ccccc2)C(=O)N1c1cccc(Cl)c1` (stereo not drawn) was 11.2 µM (active).
On to `O=S(=O)(O)[C@@H](CO)c1ccccc1` (tested in a mixture with another compound), for which the activity, negative = inhibition is -1.16% [at 11.4 µM] (inactive).
`Cc1ccc(OCC(=O)N2CCN(c3ccc([N+](=O)[O-])c(N4CCOCC4)c3)CC2)cc1`: the AC50 is 7.08 µM (active).
As for `O=C(CN1CCN(S(=O)(=O)c2ccccc2)CC1)NC(=O)NCc1ccccc1`, the “activity, negative = inhibition” value is -19.4% (inactive).
Regarding `O=c1c(CCc2ccccc2)nc2cncnc2n1Cc1ccc(F)cc1`, the half-maximal activity concentration (AC50) was 3.16 µM (active).
On to `c1ccc2cc(-c3csnn3)ccc2c1`, for which the “activity, negative = inhibition” value was 16% (inactive).
